Assay results taken from PubChem BioAssay (NCATS).
Values joined by “and” are separate entries in the source; they are usually repeats but may differ in a detail not shown here. Equal values may be shown once. Some compounds were tested as several samples or in several runs, with calls that do not always agree. Active and inactive are the calls of the source. A call without a number means that no potency is given here. Calls follow the shape of the dose curve; as a rule, active = well fitted activation curve with a large enough effect; inconclusive = small, poorly fitted or top-dose-only effect; inactive = flat fitted curve, though single readings scatter.
Potency is read from the fitted curve at half-maximal effect.

Test: Confirmation and Secondary Assay for Modulators of Hemoglobin Beta Chain Splicing at IVS2 705 locus (AID 930)
Settings: HeLa EGFP-705 splicing reporter, GFP fluorescence, 48 h; series mostly up to 46.1 µM
Text: NIH Chemical Genomics Center [NCGC] NIH Molecular Libraries Screening Centers Network [MLSCN] MLSCN Grant: 1 X01 MH080684-01 PI Name: Dr. Ryszard Kole NCGC Assay Overview: Modulation of Alternative Splicing as Therapy Abnormal splicing is associated with a number of diseases, including cancer and genetic diseases such as cystic fibrosis, muscular dystrophy and beta-thalassemia. Alteration of disease associated splicing patterns provides a promising target for treatment. […] Mutations in the second intron of the b-globin gene at positions 654 or 705 are clinically relevant and cause mis-splicing which results in an out of frame gene product. […] EGFP-705 HeLa Cells as screen system. HeLa cell lines were stably transfected with a construct in which the EGFP (enhanced green fluorescent protein) cDNA was interrupted by the second intron of the beta-globin gene (IVS2-705). The ISV2 intron contains mutations which cause mis-splicing of EGFP and premature termination of EGFP which results in a nonfluorescent protein product. […] Expression of the transgene was driven by the CMV promoter. We concluded that a low molecular weight compound, which restored correct splicing of intron 2 would also generate functional EGFP protein, resulting in a fluorescent signal. Thus, the HeLa cells that express the EGFP-705 construct can be used for validation of splice site specificity of compounds identified in primary screening of the ISV2 654 construct.
NCGC Assay Protocol Summary: Confirmatory Screening. Freshly thawed HeLa EGFP-705 cells were seeded in 5 ul of optimem media (Invitrogen) containing 2 % fetal calf serum (Hyclone) and 1x penicillin/streptomycin (Invitrogen) at a concentration of 500 cells per well in 1536-well plates. Cells were incubated overnight at 37C in 5% CO2. The next day, cells were treated with DMSO, 500 nM antisense ISV2 654 PNA control oligo, or library compound and allowed to grow at 37C in 5% CO2 for 2 days. The PNA oligo blocked the mutation site in the intron and allowed proper (wild type) splicing to occur, resulting in full length EGFP expression and also allowed for optimization of the assay parameters. Plates were read in the Acumen Explorer (TTP Labtech) using 488 nm laser excitation and 500-520 nm emission PMT filter in a 1 x 8 uM capture mode. Fluorescnet objects ranging in size from 5 to 250 uM were measured and the total peak GFP intensity for each well was used for data analysis. Keywords: Thalassemia, beta-thalassemia, beta-globin, EGFP, ISV2 654, ISV2 705, SSO, PNA, antisense, splicing, MLSMR, MLSCN, NIH Roadmap, qHTS, NCGC
With Nc1ccc(S(=O)(=O)Nc2ccnn2-c2ccccc2)cc1 the Potency was “inactive”. With O=C(O)COCCN1CCN(C(c2ccccc2)c2ccc(Cl)cc2)CC1 (stereo unspecified) the Potency was “inactive”. For O=C1CCc2cc(OCCCCc3nnnn3C3CCCCC3)ccc2N1, the Potency was “inactive”. In the case of CCCCNc1cc(C(=O)O)cc(S(N)(=O)=O)c1Oc1ccccc1, the Potency is reported as “inactive”. In the case of Cc1oncc1C(=O)Nc1ccc(C(F)(F)F)cc1, the Potency is reported as “inactive”. In the case of Cc1ccc(N(CC2=NCCN2)c2cccc(O)c2)cc1, the Potency is reported as “inactive”. With Cc1ccccc1C(OCCN(C)C)c1ccccc1 (stereo unspecified) the Potency was “inactive”. With CCn1cc(C(=O)O)c(=O)c2cc(F)c(N3CCNC(C)C3)c(F)c21 (stereo unspecified) the Potency was “inactive”. With CC(C)(C)NCC(O)c1ccc(O)c(CO)c1 (stereo unspecified) the Potency was “inactive”. For NC(=O)c1cnccn1, the Potency was “inactive”. With Cn1cnc([N+](=O)[O-])c1Sc1ncnc2nc[nH]c12 the Potency was “inactive and 2.51 µM (active)”. For Cc1cc2c(C(C)C)c(O)c(O)c(C=O)c2c(O)c1-c1c(C)cc2c(C(C)C)c(O)c(O)c(C=O)c2c1O, the Potency was “inactive”. For Cc1cnc(NC(=O)C2=C(O)c3ccccc3S(=O)(=O)N2C)s1, the Potency was “inactive”. In the case of CCCc1nc2c(C)cc(-c3nc4ccccc4n3C)cc2n1Cc1ccc(-c2ccccc2C(=O)O)cc1, the Potency is reported as “inactive”. With CC(C[N+](C)(C)C)OC(N)=O (stereo unspecified) the Potency was “inactive”. With O=NN(CCCl)C(=O)NCCCl the Potency was “inactive”. In the case of NC(N)=NC(=O)c1nc(Cl)c(N)nc1N, the Potency is reported as “inactive”. In the case of N=c1nc(N2CCCCC2)cc(N)n1O, the Potency is reported as “inactive”. In the case of O=c1[nH]cnc2[nH]ncc12, the Potency is reported as “inactive”. In the case of CC(=O)Oc1ccccc1C(=O)O, the Potency is reported as “inactive”. For NNCCc1ccccc1, the Potency was “inactive”. With NS(=O)(=O)c1cc2c(cc1Cl)NC=NS2(=O)=O the Potency was “inactive”. In the case of Nc1nc2c(ncn2COCCO)c(=O)[nH]1, the Potency is reported as “inactive”. In the case of CCN(CC)CCCC(C)Nc1ccnc2cc(Cl)ccc12 (stereo unspecified), the Potency is reported as “inactive”. With CCCc1nn(C)c2c(=O)[nH]c(-c3cc(S(=O)(=O)N4CCN(C)CC4)ccc3OCC)nc12 the Potency was “inactive”. With CCCC(CCC)C(=O)O the Potency was “inactive”. In the case of CCc1ccc(CCOc2ccc(CC3SC(=O)NC3=O)cc2)nc1 (stereo unspecified), the Potency is reported as “inactive”. For CCOC(=O)N1CCC(=C2c3ccc(Cl)cc3CCc3cccnc32)CC1, the Potency was “inactive”. For O=c1n(CCCN2CCN(c3cccc(Cl)c3)CC2)nc2ccccn12, the Potency was “inactive”. With CN1CCN(CCCN2c3ccccc3Sc3ccc(C(F)(F)F)cc32)CC1 the Potency was “inactive”. In the case of NCCc1ccc(O)c(O)c1, the Potency is reported as “inactive”.
